Source: PubChem BioAssay (EPA / NIEHS)
Calls of active or inactive are those of the source. How the source made its calls: active means hit-call score of the fitted dose curve at least 0.9, where 1 is the maximum; inactive means score below 0.9.

What was measured:
[1] = BSK_hDFCGF_SRB: Viability Assessment in the BioMAP Diversity Plus: hDFCGF Assay (AID 2283061); settings: primary human foreskin fibroblasts;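 further: cells exposed to compound for 24 h before the read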
Method in brief: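 Human foreskin primary fibroblasts were treated with compound and assessed 24 h after dosing. Total protein was measured by sulforhodamine B staining (0.1% SRB after 10% TCA fixation, 560 nm read) as a cytotoxicity marker, with bidirectional fitting against DMSO baseline.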

[2] = read-out: TIMP metallopeptidase inhibitor 1 (TIMP1), TIMP1 (gene 7076); test: BSK_hDFCGF_TIMP1: BioMAP Diversity Plus: hDFCGF Assay for TIMP metallopeptidase inhibitor 1 (TIMP1) Biomarker Activity (AID 2283062); settings: primary human foreskin fibroblasts; actives raise or lower the signal
Method in brief: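 Primary human foreskin fibroblasts in the hDFCGF system were dosed with compound for 24 h, then TIMP-1 was measured by ELISA. Activity was fitted bidirectionally relative to DMSO control; parallel SRB staining assessed cytotoxicity.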

[3] = read-out: Monokine induced gamma interferon (MIG), CXCL9 (gene 4283); test: BSK_hDFCGF_MIG: BioMAP Diversity Plus: hDFCGF Assay for Monokine induced gamma interferon (MIG) Biomarker Activity (AID 2283063); settings: primary human foreskin fibroblasts; actives raise or lower the signal
Method in brief: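 ELISA read-out of MIG from primary human dermal fibroblasts 24 h post-dosing. Gain or loss of signal fitted bidirectionally, DMSO as baseline.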

[4] = read-out: Matrix Metallopeptidase 1 (MMP1), MMP1 (gene 4312); test: BSK_hDFCGF_MMP1: BioMAP Diversity Plus: hDFCGF Assay for Matrix Metallopeptidase 1 (MMP1) Biomarker Activity (AID 2283064); settings: primary human foreskin fibroblasts; actives raise or lower the signal
Method in brief: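 MMP1 levels quantified by ELISA 24 h after dosing human dermal fibroblast cultures, with parallel SRB total-protein staining for overt cytotoxicity. Data fitted in both directions against DMSO baseline.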

[5] = read-out: Vascular cell adhesion molecule 1 (VCAM1), VCAM1 (gene 7412); test: BSK_hDFCGF_VCAM1: BioMAP Diversity Plus: hDFCGF Assay for Vascular cell adhesion molecule 1 (VCAM1) Biomarker Activity (AID 2283065); settings: primary human foreskin fibroblasts; actives raise or lower the signal;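 on AC50: VCAM-1 protein level quantified by ELISA after 24 h chemical exposure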
Method in brief: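 Primary human foreskin fibroblasts (hDFCGF system) were dosed with chemical and VCAM-1 was measured by ELISA 24 h later. Bidirectional curve fitting used DMSO as negative control and activity baseline.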

[6] = read-out: Plasminogen activator inhibitor-1 (PAI1), SERPINE1 (gene 5054); test: BSK_hDFCGF_PAI1: BioMAP Diversity Plus: hDFCGF Assay for Plasminogen activator inhibitor-1 (PAI1) Biomarker Activity (AID 2283066); settings: primary human foreskin fibroblasts; actives raise or lower the signal
Method in brief: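 ELISA readout of PAI-1 from primary human skin fibroblast cultures, 24 h after compound addition. Gain or loss of signal was fitted bidirectionally against DMSO baseline.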

[7] = read-out: Intercellular Adhesion Molecule 1 (ICAM1), ICAM1 (gene 3383); test: BSK_KF3CT_ICAM1: BioMAP Diversity Plus: KF3CT Assay for Intercellular Adhesion Molecule 1 (ICAM1) Biomarker Activity (AID 2283067); settings: primary human keratinocytes with fibroblasts; actives raise or lower the signal
Method in brief: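 Human keratinocyte plus foreskin fibroblast primary co-culture was exposed to chemical for 24 h. ICAM-1 was then quantified by ELISA, and the data were fit bidirectionally against DMSO as the negative control and baseline.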

[8] = read-out: Interferon-gamma inducible Protein 10 (IP10), CXCL10 (gene 3627); test: BSK_KF3CT_IP10: BioMAP Diversity Plus: KF3CT Assay for Interferon-gamma inducible Protein 10 (IP10) Biomarker Activity (AID 2283068); settings: primary human keratinocytes with fibroblasts; actives raise or lower the signal
Method in brief: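 ELISA read-out of IP-10 after 24 h chemical dosing of human skin primary co-culture (keratinocytes, foreskin fibroblasts). Gain or loss of signal relative to DMSO, bidirectional curve fit.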

[9] = BSK_KF3CT_SRB: Viability Assessment in the BioMAP Diversity Plus: KF3CT Assay (AID 2283069); settings: primary human keratinocytes with fibroblasts
Method in brief: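 Cytotoxicity was gauged by SRB staining (0.1% SRB, 10% TCA fixation, 560 nm) of parallel cultures at 24 h. The cells were primary human skin keratinocytes co-cultured with fibroblasts, and activity was fitted in both directions against DMSO.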

[10] = read-out: Interleukin-1 alpha (IL1a), IL1A (gene 3552); test: BSK_KF3CT_IL1a: BioMAP Diversity Plus: KF3CT Assay for Interleukin-1 alpha (IL1a) Biomarker Activity (AID 2283070); settings: primary human keratinocytes with fibroblasts; actives raise or lower the signal
Method in brief: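 IL-1a was detected by ELISA 24 h after chemical treatment of a co-culture of human skin keratinocytes and foreskin fibroblasts. Gain or loss of signal was fitted against the DMSO baseline.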

[11] = read-out: Transforming growth factor beta 1 (TGFb1), TGFB1 (gene 7040); test: BSK_KF3CT_TGFb1: BioMAP Diversity Plus: KF3CT Assay for Transforming growth factor beta 1 (TGFb1) Biomarker Activity (AID 2283072); settings: primary human keratinocytes with fibroblasts; actives raise or lower the signal
Method in brief: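 Read-out: ELISA for TGF-b1 in keratinocyte/foreskin fibroblast human skin co-culture, 24 h after dosing; bidirectional curve fit vs DMSO baseline; gain or loss of signal scored.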

[12] = read-out: C-C motif chemokine 2 (Homo sapiens) (UniProt P13500); test: BSK_KF3CT_MCP1: BioMAP Diversity Plus: KF3CT Assay for Monocyte Chemoattractant Protein 1 (MCP1/CCL2) Biomarker Activity (AID 2283073); settings: primary human keratinocytes with fibroblasts; actives raise or lower the signal
Method in brief: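 Human keratinocyte plus foreskin fibroblast primary co-culture exposed to chemical for 24 h. MCP-1 levels measured by ELISA. Bidirectional curve fitting relative to DMSO negative control as baseline.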

[13] = read-out: urokinase plasminogen activator (uPA), PLAU (gene 5328); test: BSK_KF3CT_uPA: BioMAP Diversity Plus: KF3CT Assay for urokinase plasminogen activator (uPA) Biomarker Activity (AID 2283075); settings: primary human keratinocytes with fibroblasts; actives raise or lower the signal
Method in brief: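 ELISA read-out of uPA 24 h after dosing human skin keratinocytes co-cultured with foreskin fibroblasts. Signal change fitted both ways relative to DMSO; sulforhodamine B on parallel cultures marks overt cytotoxicity.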

[14] = read-out: CD40, CD40 (gene 958); test: BSK_LPS_CD40: BioMAP Diversity Plus: LPS Assay for CD40 Biomarker Activity (AID 2283076); settings: primary human HUVEC with PBMC; actives raise or lower the signal
Method in brief: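 Primary human umbilical vein endothelial cells co-cultured with peripheral blood mononuclear cells, LPS-stimulated, were dosed with chemical and read 24 h later. CD40 levels were measured by ELISA and fitted bidirectionally against DMSO as negative control and baseline.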

[15] = read-out: E-selectin (Homo sapiens) (UniProt P16581); test: BSK_LPS_Eselectin: BioMAP Diversity Plus: LPS Assay for Eselectin Biomarker Activity (AID 2283077); settings: primary human HUVEC with PBMC; actives raise or lower the signal
Method in brief: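 Human umbilical vein endothelial cells co-cultured with peripheral blood mononuclear cells under LPS stimulation; E-selectin measured by ELISA 24 h after chemical dosing. Activity fitted bidirectionally against DMSO as negative control and baseline.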

[16] = read-out: Interleukin-8 (IL8), CXCL8 (gene 3576); test: BSK_LPS_IL8: BioMAP Diversity Plus: LPS Assay for Interleukin-8 (IL8) Biomarker Activity (AID 2283078); settings: primary human HUVEC with PBMC; actives raise or lower the signal
Method in brief: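 Human umbilical vein endothelial cells co-cultured with PBMC were stimulated with LPS; IL-8 levels were measured by ELISA 24 h after chemical dosing. Activity was fitted bidirectionally against DMSO as negative control and baseline.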

[17] = BSK_LPS_SRB: Viability Assessment in the BioMAP Diversity Plus: LPS Assay (AID 2283079); settings: primary human HUVEC with PBMC;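 further: total protein by sulforhodamine B absorbance as a cytotoxicity measure; measured one day after compound addition; fitted in both directions against DMSO so loss or gain of signal counts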
Method in brief: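 Human umbilical vein endothelial cells co-cultured with PBMC (LPS system) were dosed for 24 h. Total protein was stained with 0.1% sulforhodamine B after 10% TCA fixation, read at 560 nm, and fitted bidirectionally against DMSO baseline.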

[18] = read-out: Interleukin-1 alpha (IL1a), IL1A (gene 3552); test: BSK_LPS_IL1a: BioMAP Diversity Plus: LPS Assay for Interleukin-1 alpha (IL1a) Biomarker Activity (AID 2283080); settings: primary human HUVEC with PBMC; actives raise or lower the signal
Method in brief: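 Human umbilical vein endothelial cells co-cultured with peripheral blood mononuclear cells were LPS-stimulated and exposed to test chemicals for 24 h. IL-1 alpha was quantified by ELISA, with bidirectional curve fitting against DMSO as the negative control and baseline.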

[19] = read-out: TIMP metallopeptidase inhibitor 2 (TIMP2), TIMP2 (gene 7077); test: BSK_KF3CT_TIMP2: BioMAP Diversity Plus: KF3CT Assay for TIMP metallopeptidase inhibitor 2 (TIMP2) Biomarker Activity (AID 2283071); settings: primary human keratinocytes with fibroblasts; actives raise or lower the signal
Method in brief: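 ELISA readout of TIMP-2 in keratinocyte plus foreskin fibroblast co-cultures (human skin primary cells), 24 h post-dose. Gain or loss of signal fitted relative to DMSO.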

[20] = read-out: Matrix Metallopeptidase 9 (MMP9), MMP9 (gene 4318); test: BSK_KF3CT_MMP9: BioMAP Diversity Plus: KF3CT Assay for Matrix Metallopeptidase 9 (MMP9) Biomarker Activity (AID 2283074); settings: primary human keratinocytes with fibroblasts; actives raise or lower the signal;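 on AC50: MMP9 protein level quantified by ELISA in the co-culture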
Method in brief: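 MMP-9 quantified by ELISA after 24 h chemical treatment of primary human skin keratinocyte/fibroblast co-cultures; gain or loss fitted against DMSO, with parallel SRB staining (0.1% SRB, 560 nm) for overt cytotoxicity.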

Measured: AC50

Sequence of E-selectin (Homo sapiens) (P16581 whole entry, looked up): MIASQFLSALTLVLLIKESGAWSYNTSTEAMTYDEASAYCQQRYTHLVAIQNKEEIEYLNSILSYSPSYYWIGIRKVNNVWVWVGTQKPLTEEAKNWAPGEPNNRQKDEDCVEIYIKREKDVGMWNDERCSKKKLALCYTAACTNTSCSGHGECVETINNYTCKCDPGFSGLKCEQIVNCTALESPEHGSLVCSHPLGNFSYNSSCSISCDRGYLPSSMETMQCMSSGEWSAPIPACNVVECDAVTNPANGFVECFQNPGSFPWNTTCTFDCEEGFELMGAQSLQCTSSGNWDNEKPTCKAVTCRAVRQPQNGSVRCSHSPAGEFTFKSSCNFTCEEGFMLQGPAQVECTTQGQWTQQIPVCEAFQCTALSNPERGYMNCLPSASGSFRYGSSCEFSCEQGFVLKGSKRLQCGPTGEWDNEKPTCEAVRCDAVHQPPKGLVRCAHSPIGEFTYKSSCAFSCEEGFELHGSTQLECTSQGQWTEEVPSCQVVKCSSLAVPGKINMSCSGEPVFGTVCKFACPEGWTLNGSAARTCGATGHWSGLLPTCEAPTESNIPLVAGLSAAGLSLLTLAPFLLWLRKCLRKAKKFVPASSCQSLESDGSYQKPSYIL

O=C(N[C@H](c1ccccc1)[C@@H]1CN2CCC1CC2)c1c(Cl)ccc(C(F)(F)F)c1Cl
active: [7] 49.6 µM | [8] 49 µM | [9] 44.6 µM | [10] 47.9 µM | [11] 48.7 µM | [13] 42.7 µM | [14] 19.5 µM | [16] 7.76 µM | [17] 29.7 µM
inactive: [1] | [2] | [3] | [4] | [5] | [6] | [12] | [15] | [18]

c1ccc2c(c1)oc1ccccc12
not listed: [2]
inactive: all other assays above

CCN(CC)CCO
not listed: [2] | [20]
inactive: all other assays above

Nc1ccc(N=Nc2ccccc2)cc1
active: [5] 20 µM | [20] 20 µM
not listed: [2] | [17]
inactive: all other assays above

CC(C)(OOC(C)(C)c1ccccc1)c1ccccc1
inactive: [2] | [7] | [8] | [9] | [10] | [11] | [12] | [13]
active: [1] 29.1 µM | [3] 20 µM | [4] 38.1 µM | [5] 28.8 µM | [6] 15.4 µM | [14] 34.6 µM | [15] 34 µM | [16] 30.1 µM | [17] 36.8 µM | [18] 29.2 µM

CCOc1cccc(C2(N3CCN(c4ccccc4)CC3)CCC(C)CC2)c1 (configuration not stated)
not listed: [19] | [20]
inactive: all other assays above

CCCSC(=O)N(CCC)CCC
not listed: [2] | [20]
inactive: all other assays above
